Compounds without any hit were thinned out: in the full panel of roughly 79,000, 15% have a hit. Values without a mark were called inactive. Activity calls are given as the source filed them. No stated cut-off is given here; in the data, active means growth inhibition above about 70%; inactive means the rest.

A short description of the first assay: NCI Yeast Anticancer Drug Screen. Data for the cln2 rad14 strain (AID 165).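 Further: 0% = growth equal to vehicle treated cultures.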 To be noted: S. cerevisiae cln2 rad14 strain, at 50.0 µM, active compounds read high. A digest of the protocol: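 The screen exposed genetically defined yeast (cln2 rad14) to test compounds and scored growth inhibition relative to vehicle-treated controls.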
For the molecule `CCCCOB1OC(c2ccccc2)(c2ccccc2)c2ccccc2C(c2ccccc2)(c2ccccc2)O1`, the growth inhibition was 3.85%.
As to `O=S(=O)(Cc1c[nH]c2ccccc12)c1ccccc1`, the growth inhibition is 11.3%.
With `C=CCSC(=S)NC`, the growth inhibition is 10.2%.
Still for that read-out and setting: under `CC(=O)Nc1ccc(S(=O)(=O)NCCC(=O)O)cc1` stands 4.3%; under `Cc1nc2c3c4c(sc3nc(C)n2n1)CCCC4`, 80.4% (active); under `C=C1C(=O)OC2(C)CCC1CC1OC1(C)CC/C=C(\C)CCC2OC(C)=O` (stereo not given), 8.25%.
The same measure, in the same setting: the same measure for `OCC1(CO)CCCO1`: 5.1%.
Still for that read-out and setting: under `CC(=O)C(C(=O)NCc1ccccc1)C(c1ccc2c(c1)OCO2)C(C(C)=O)C(=O)NCc1ccccc1` (stereo not given) stands -17.3%; under `OCCCN1CCN(CCO)CC1`, -48.9%.
Turning to `COC(=O)C1OC(O[C@H]2CC[C@]3(C)[C@H]4CC=C5[C@@H]6CC(C)(C)CC[C@]6(C(=O)OC6OCC(O)C(O)C6OC6OC(C)C(OC7OCC(OC8OCC(O)C(O)C8O)C(O)C7O)C(O)C6O)[C@H](O)C[C@@]5(C)[C@]4(C)CC[C@H]3C2(C)C)C(O)C(O)C1O` (stereo not given in full), the growth inhibition is 11.9%.
For the molecule `C/C(CCc1ccccc1Br)=N/NC(N)=O`, the growth inhibition was -34.4%.
Regarding `Cc1cc(C)c2nc3c(c(C(O)C4CCCCN4)c2c1)CC/C3=C\c1ccc(Cl)cc1` (stereo not given), the growth inhibition is -7.75%.
As for `O=C(NC(=O)C1CCC(=O)N1Cc1ccccc1)NC1CCC(=O)N1Cc1ccccc1` (stereo not given), the growth inhibition was 1.8%.
Same read-out and setting: the same measure for `O=C(O)c1cc(Br)cc([N+](=O)[O-])c1`: -49.3%.
On to `CC(=O)CC(=O)C(F)(F)F`, for which the growth inhibition was 9.8%.
On to `N#CC(C#N)=C(N)/C(C#N)=C/c1ccc(O)c(O)c1`, for which the growth inhibition was 3.7%.
As for `C/C(O)=C(\C=N\C(=S)N=Nc1c(O)[nH]c2ccccc12)C(=O)Nc1ccccc1C`, the growth inhibition is 32.5%.
For `CC(C)(C)NC(NC(C)(C)C)=C(/C=C(/Cl)[N+](=O)[O-])[N+](=O)[O-]`, the growth inhibition was -10.9%.
With `C1CCC(c2nn[nH]n2)CC1`, the growth inhibition was 11.7%.
`NC(=NC1CCCCC1)/N=C(/N)Nc1ccc(Cl)cc1`: the growth inhibition was -29.6%.
Regarding `C#CCN(C(=O)C(F)(F)F)C(/C=C\C(=O)OC)(C(=O)OCC)C(=O)OCC`, the growth inhibition was -4.5%.
Consider `c1ccc(-c2oc3ccccc3c2-c2ccc(OCCN3CCCC3)cc2)cc1`, for which the growth inhibition was 99.3% (active).
Take `NC(=O)C(=CNC(=S)Nc1ccc(S(=O)(=O)Nc2ccccn2)cc1)C(N)=O`: the growth inhibition is -4.1%.
On to `O=C1c2ccccc2C(=O)N1/N=N/N1C(=O)c2ccccc2C1=O`, for which the growth inhibition was 96.1% (active).
Take `CN1CCCC(CO)C1` (stereo not given): the growth inhibition is 6.95%.
Same read-out and setting: under `CCCC(=O)Oc1cc(C)ccc1C(C)(C)C` stands -33.6%.
For `COc1cc(CCCCC(=O)O)ccc1OC(=O)c1ccccc1`, the growth inhibition is 2.05%.
Regarding `O=[N+]([O-])c1nccn1CCCNc1c2ccccc2nc2ccccc12`, the growth inhibition is 23.1%.
For the molecule `C(=N\c1nnc2ccccn12)/c1ccccc1`, the growth inhibition is -9.6%.
Turning to `NC(Cc1cccc2ccccc12)C(=O)O` (stereo not given), the growth inhibition was -48.1%.
In the case of `Clc1cc(/C=C/c2ccccc2)c2ccccc2n1`, the growth inhibition was -7.5%.
Turning to `CCN(CC)CCn1ncc2ccc3c(c(=O)c4cccnc4n3CCN(CC)CC)c21`, the growth inhibition was 27.8%.
With `O=c1c2n[nH]nc2nc2n1CC(c1ccccc1)S2` (stereo not given), the growth inhibition was -3.2%.
On to `O=C(OCc1ccccc1)C1CC1` (tested in a mixture with another compound), for which the growth inhibition is 6.1%.
For the molecule `Cc1nn(C(=O)c2ccncc2)c2c1C(c1ccccc1[N+](=O)[O-])SC(N)=N2` (stereo not given), the growth inhibition is 26.1%.
As to `C=CNC(=S)n1nc(-c2ccccc2NC(=O)C(F)(F)F)c(=O)n(C(=S)NC=C)c1=S`, the growth inhibition was -0.55%.
In the case of `O=c1c(O)c(-c2ccc(O)cc2O)oc2cc(O)cc(O)c12`, the growth inhibition was 3.5%.
Regarding `O=C(O)CN1CCCCC1`, the growth inhibition was -27.1%.
Same read-out and setting: the same measure for `O=c1c(=[n+]2ccc(=C([O-])c3ccccc3)cc2)/c(=N/S(=O)(=O)c2ccccc2)c(=O)c2ccccc12`: 7%; for `N#Cc1cc(Cl)ccc1N=Cc1c(Cl)cccc1Cl`: 14.6%.

A short description of another assay: NCI Yeast Anticancer Drug Screen. Data for the bub3 strain (AID 167). To be noted: S. cerevisiae bub3 mutant strain, at 50.0 µM, active compounds read high. A digest of the protocol:
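Growth of a checkpoint-deficient yeast mutant is measured after compound exposure. Values represent inhibition relative to vehicle.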
As for `CCCCOB1OC(c2ccccc2)(c2ccccc2)c2ccccc2C(c2ccccc2)(c2ccccc2)O1`, the growth inhibition is -2.1%.
Still for that read-out and setting: the same measure for `O=S(=O)(Cc1c[nH]c2ccccc12)c1ccccc1`: 20.5%; for `C=CCSC(=S)NC`: -0.9%.
In the case of `CC(=O)Nc1ccc(S(=O)(=O)NCCC(=O)O)cc1`, the growth inhibition was 4.45%.
`Cc1nc2c3c4c(sc3nc(C)n2n1)CCCC4`: the growth inhibition was 7.3%.
The same measure, in the same setting: under `C=C1C(=O)OC2(C)CCC1CC1OC1(C)CC/C=C(\C)CCC2OC(C)=O` (stereo not given) stands -3%; under `OCC1(CO)CCCO1`, -0.4%; under `CC(=O)C(C(=O)NCc1ccccc1)C(c1ccc2c(c1)OCO2)C(C(C)=O)C(=O)NCc1ccccc1` (stereo not given), -0.65%.
With `OCCCN1CCN(CCO)CC1`, the growth inhibition was 4.25%.
On to `COC(=O)C1OC(O[C@H]2CC[C@]3(C)[C@H]4CC=C5[C@@H]6CC(C)(C)CC[C@]6(C(=O)OC6OCC(O)C(O)C6OC6OC(C)C(OC7OCC(OC8OCC(O)C(O)C8O)C(O)C7O)C(O)C6O)[C@H](O)C[C@@]5(C)[C@]4(C)CC[C@H]3C2(C)C)C(O)C(O)C1O` (stereo not given in full), for which the growth inhibition was 42.6%.
For the molecule `C/C(CCc1ccccc1Br)=N/NC(N)=O`, the growth inhibition is 2.6%.
Regarding `Cc1cc(C)c2nc3c(c(C(O)C4CCCCN4)c2c1)CC/C3=C\c1ccc(Cl)cc1` (stereo not given), the growth inhibition is -23.9%.
Still for that read-out and setting: under `O=C(NC(=O)C1CCC(=O)N1Cc1ccccc1)NC1CCC(=O)N1Cc1ccccc1` (stereo not given) stands 0.85%; under `O=C(O)c1cc(Br)cc([N+](=O)[O-])c1`, -16.2%; under `CC(=O)CC(=O)C(F)(F)F`, 7.3%.
Still for that read-out and setting: the same measure for `N#CC(C#N)=C(N)/C(C#N)=C/c1ccc(O)c(O)c1`: 2.4%; for `C/C(O)=C(\C=N\C(=S)N=Nc1c(O)[nH]c2ccccc12)C(=O)Nc1ccccc1C`: 62%; for `CC(C)(C)NC(NC(C)(C)C)=C(/C=C(/Cl)[N+](=O)[O-])[N+](=O)[O-]`: 15.9%.
Turning to `C1CCC(c2nn[nH]n2)CC1`, the growth inhibition was 8.05%.
Take `NC(=NC1CCCCC1)/N=C(/N)Nc1ccc(Cl)cc1`: the growth inhibition was 4.7%.
Still for that read-out and setting: the same measure for `C#CCN(C(=O)C(F)(F)F)C(/C=C\C(=O)OC)(C(=O)OCC)C(=O)OCC`: -17.2%; for `c1ccc(-c2oc3ccccc3c2-c2ccc(OCCN3CCCC3)cc2)cc1`: 99.3% (active).
As to `NC(=O)C(=CNC(=S)Nc1ccc(S(=O)(=O)Nc2ccccn2)cc1)C(N)=O`, the growth inhibition is 11.3%.
Turning to `O=C1c2ccccc2C(=O)N1/N=N/N1C(=O)c2ccccc2C1=O`, the growth inhibition was 98.6% (active).
Still for that read-out and setting: the same measure for `CN1CCCC(CO)C1` (stereo not given): 7.75%.
For `CCCC(=O)Oc1cc(C)ccc1C(C)(C)C`, the growth inhibition was -35.6%.
Still for that read-out and setting: the same measure for `COc1cc(CCCCC(=O)O)ccc1OC(=O)c1ccccc1`: -6.3%; for `O=[N+]([O-])c1nccn1CCCNc1c2ccccc2nc2ccccc12`: 6.5%; for `C(=N\c1nnc2ccccn12)/c1ccccc1`: -13.7%.
Turning to `NC(Cc1cccc2ccccc12)C(=O)O` (stereo not given), the growth inhibition was -7.3%.
In the case of `Clc1cc(/C=C/c2ccccc2)c2ccccc2n1`, the growth inhibition was -4.65%.
Consider `CCN(CC)CCn1ncc2ccc3c(c(=O)c4cccnc4n3CCN(CC)CC)c21`, for which the growth inhibition was 11.6%.
`O=c1c2n[nH]nc2nc2n1CC(c1ccccc1)S2` (stereo not given): the growth inhibition was -16.2%.
For the molecule `O=C(OCc1ccccc1)C1CC1` (tested in a mixture with another compound), the growth inhibition is 20.8%.
Take `Cc1nn(C(=O)c2ccncc2)c2c1C(c1ccccc1[N+](=O)[O-])SC(N)=N2` (stereo not given): the growth inhibition is 43.6%.
Still for that read-out and setting: the same measure for `C=CNC(=S)n1nc(-c2ccccc2NC(=O)C(F)(F)F)c(=O)n(C(=S)NC=C)c1=S`: -9.1%; for `O=c1c(O)c(-c2ccc(O)cc2O)oc2cc(O)cc(O)c12`: -19.4%; for `O=C(O)CN1CCCCC1`: -4.1%.
Take `O=c1c(=[n+]2ccc(=C([O-])c3ccccc3)cc2)/c(=N/S(=O)(=O)c2ccccc2)c(=O)c2ccccc12`: the growth inhibition was 12.8%.
Regarding `N#Cc1cc(Cl)ccc1N=Cc1c(Cl)cccc1Cl`, the growth inhibition is -6.55%.
